Results filed as inconclusive are left out. Active and inactive are the calls of the source. How the source made its calls: active means hit-call score of the fitted dose curve at least 0.9, where 1 is the maximum; inconclusive means response in the unintended direction; inactive means score below 0.9.

Read-out in this assay: xenobiotic metabolism (CYP1A2), CYP1A2 (gene 1544)
Briefly: CLD_CYP1A2_48hr: CellzDirect (CLD) Gene Expression Assay for xenobiotic metabolism (CYP1A2) at 48 hours (AID 2283703). The procedure: CLD_48hr is a cell-based, multiplexed-readout assay that uses hepatocyte, a human liver primary cell, with measurements taken at 48 hours after chemical dosing in a 96-well plate.CLD_CYP1A2_48hr is one of 16 assay component(s) measured or calculated from the CLD_48hr assay. It is designed to make measurements of mRNA induction, a form of inducible reporter, as detected with chemiluminescence signals by Quantitative Nuclease Protection Assay (qNPA) technology.Data from the assay component CLD_CYP1A2_48hr was analyzed at the endpoint, CLD_CYP1A2_48hr, in the positive analysis fitting direction relative to DMSO as the negative control and baseline of activity. Using a type of inducible reporter, gain-of-signal activity can be used to understand changes in the reporter gene as they relate to the gene CYP1A2. Furthermore, this assay endpoint can be referred to as a primary readout. To generalize the intended target to other relatable targets, this assay endpoint is annotated to the cyp intended target family, where subfamily is xenobiotic metabolism.
Human hepatocyte cultures were treated daily for two consecutive days with fresh dosing solutions containing appropriate concentrations of the 320 ToxCast chemicals (chemical identities were blinded to CellzDirect and other ToxCast collaborators), vehicle control (0.2% DMSO), and positive control inducers as summarized in Table 1. Due to the large number of treatment groups and chemicals examined, the ToxCast chemicals were divided into two groups (spanning two independent cultures of hepatocytes from separate donor preparations (Hu778: ToxCast plates 1 and 2; Hu776: ToxCast plates 3 and 4). Each preparation of human hepatocyte cultures was treated with respective vehicle control, medium only control, set of six positive controls/reference chemicals for the five hepatic receptor pathways, and a subset of eight of the ToxCast chemicals (indoxacarb, pyrithiobac-sodium, norflurazon, cyhalofop-butyl, methomyl, thiram, acetochlor, and propiconazole). These replicate data, coupled with internal replicates designed within the blinded ToxCast chemical library, provided additional data to evaluate interindividual differences between hepatocyte preparations and their potential impact on chemical profiles.Cell morphology and integrity were evaluated using phase-contrast microscopy as an indicator of hepatocyte cell health (Tyson & Green, 1987). Cultures for each treatment group (i.e., media, vehicle [0.2% DMSO], positive control inducers [multiple concentrations], and the ToxCast chemicals [multiple concentrations]) were observed and cell morphology was assessed relative to vehicle control cultures at each harvest time point (0, 6, 24, or 48 h). […] Images were evaluated at the conclusion of the study to assess changes in cell integrity and account for the effects of chemical exposure on uncharacteristic changes in concentration-dependent gene expression profiles. The results from these determinations of apparent cytotoxicity were annotated (yes/no) alongside the corresponding qNPA data for reference.At the conclusion of each treatment period, hepatocyte cultures (96-well) were washed with 1 volume of HBSS, lysed by addition of 25 ul ArrayPlate lysis buffer (HTG, Tucson, AZ), and 70 ul/well of Denaturation Oil, denatured by incubation at 95C for 10 min, and frozen at approximately -70C until analysis by nuclease protection assay (qNPA) (Roberts et al., 2007). For qNPA analysis, cell lysates were thawed at 50C for approximately 30 min, qNPA probes were added, and samples were incubated at 95C for 10 min to begin the detection process by denaturing the target RNA, dissociating the duplexes and secondary structure hybridization. At the conclusion of the hybridization period, S1 nuclease reagent was added to each sample to digest all nonprotected nucleotides at 50C for 60-90 min. […]
Regarding `CN1COCN(Cc2cnc(Cl)s2)C1=N[N+](=O)[O-]`, the result was inactive.
Same read-out and setting: next, `CN(C)NC(=O)CCC(=O)O`: “inactive”; `CNC(=O)ON=C(SC)C(=O)N(C)C`: “inactive”.
Same read-out and setting: the result for `N#CSCSC#N` reads “inactive”.
As to `FC(F)C(F)(F)OCC(Cn1cncn1)c1ccc(Cl)cc1Cl` (stereo not given), the concentration at half-maximal activity (AC50) (in general, the midpoint of the concentration-response curve, whichever way the signal moves) was 1.27 µM (active).
Take `CCOP(=O)(OCC)Oc1cc(C)nc(C(C)C)n1`: the AC50 is 11.6 µM (active).
The same measure, in the same setting: the result for `CC(C1CC1)C(O)(Cn1cncn1)c1ccc(Cl)cc1` (stereo not given) reads 5.01 µM (active).
With `CSc1nc(NC(C)C)nc(NC(C)C)n1`, the half-maximal activity concentration (AC50) was 1.64 µM (active).
With `COP(=O)(OC)SCn1c(=O)oc2cc(Cl)cnc21`, the call was inactive.
The same measure, in the same setting: next, `CCc1cccc(C)c1N(C(=O)CCl)C(C)COC` (stereo not given): “inactive”; `Cc1ccn2nc(S(=O)(=O)Nc3c(F)cccc3F)nc2n1`: “inactive”.
Still for that read-out and setting: next, `CON=C(C(=O)OC)c1ccccc1CON=C(C)c1cccc(C(F)(F)F)c1`: “inactive”; `CC(C)N(C(=O)SCC(Cl)=C(Cl)Cl)C(C)C`: “inactive”; `COP(=O)(OC)OC(Br)C(Cl)(Cl)Br` (stereo not given): “inactive”.
As for `CNc1cnn(-c2cccc(C(F)(F)F)c2)c(=O)c1Cl`, the concentration at half-maximal activity (AC50) is 5.39 µM (active).
In the case of `CCCCOC(=O)[C@@H](C)Oc1ccc(Oc2ccc(C#N)cc2F)cc1`, the compound was called inactive.
Turning to `CCOP(=S)(Oc1cnc(C(C)(C)C)nc1)OC(C)C` (stereo not given), the half-maximal activity concentration (AC50) was 2.68 µM (active).
As to `CNC(=O)Oc1cccc2c1OC(C)(C)O2`, the compound was called inactive.
On to `CCc1cccc(CC)c1N(COC)C(=O)CCl`, for which the call was inactive.
Turning to `CCC(CC)Nc1c([N+](=O)[O-])cc(C)c(C)c1[N+](=O)[O-]`, the AC50 was 9.85 µM (active).
`CNC(=O)ON=C(C)SC`: the call was inactive.
With `C[Si](Cn1cncn1)(c1ccc(F)cc1)c1ccc(F)cc1`, the half-maximal activity concentration (AC50) was 1.89 µM (active).
`CC(Oc1cccc(Cl)c1)C(=O)O` (stereo not given): the compound was called inactive.
Regarding `CCOP(=S)(OCC)Oc1cc(C)nc(C(C)C)n1`, the concentration at half-maximal activity (AC50) is 2.77 µM (active).
On the same count and under the same terms, next, `CCOP(=S)(OCC)OC(Cl)C(Cl)(Cl)Cl` (stereo not given): 9.25 µM (active); `CC(C)[C@H](C(=O)O[C@H](C#N)c1cccc(Oc2ccccc2)c1)c1ccc(Cl)cc1`: 20 µM (active).
Same read-out and setting: next, `CCOP(=O)(NC(C)C)Oc1ccc(SC)c(C)c1` (stereo not given): 5.87 µM (active); `CC1=NNC(=O)N(/N=C/c2cccnc2)C1`: 8.29 µM (active).
Take `CCOP(=O)(SC(C)CC)N1CCSC1=O` (stereo not given): the concentration at half-maximal activity (AC50) was 4.51 µM (active).
Turning to `CCOC(=O)COc1cc(-c2nn(C)c(OC(F)F)c2Cl)c(F)cc1Cl`, the outcome was inactive.
Take `CCOP(=S)(OCC)Oc1ccc([N+](=O)[O-])cc1`: the AC50 is 2.97 µM (active).
On to `CCCOc1nn(C(=O)NS(=O)(=O)c2ccccc2C(=O)OC)c(=O)n1C`, for which the compound was called inactive.
For the compound `CCOP(=S)(OCC)SCCSCC`, the AC50 is 7.27 µM (active).
Still for that read-out and setting: the result for `CCCSP(=O)(OCC)Oc1ccc(Br)cc1Cl` (stereo not given) reads 4.26 µM (active); that for `Cc1cc(C2CC2)nc(Nc2ccccc2)n1`, 3.97 µM (active).
`CC(=NC#N)N(C)Cc1ccc(Cl)nc1`: the compound was called inactive.
Same read-out and setting: the result for `CCc1cnc(C2=NC(C)(C(C)C)C(=O)N2)c(C(=O)O)c1` (stereo not given) reads “inactive”; that for `CCC(=NOC/C=C/Cl)C1=C(O)CC(C2CCOCC2)CC1=O` (stereo not given), “inactive”.
With `COc1cccc(C(=O)NN(C(=O)c2cc(C)cc(C)c2)C(C)(C)C)c1C`, the AC50 was 20 µM (active).
As to `Cc1nn(-c2cc(NS(C)(=O)=O)c(Cl)cc2Cl)c(=O)n1C(F)F`, the result was inactive.
